Six molecules from ChEMBL document CHEMBL1961873, “Compounds: GSK PKIS; Assays: Nanosyn kinase panel” (2012) can be followed below.

Assay [1] has as its target Mast/stem cell growth factor receptor Kit (Homo sapiens) (UniProt P10721). The following applies: at 1 µM.
In assay [2] the test system is Mast/stem cell growth factor receptor Kit (Homo sapiens), P10721 [D816V]. Particulars: at 0.1 µM.
Assay [3] has the same test system. The following applies: at 1 µM.
Assay [4] relates to Mast/stem cell growth factor receptor Kit (Homo sapiens), P10721 [T670I]. Particulars: at 0.1 µM.
Chain of Mast/stem cell growth factor receptor Kit (Homo sapiens), P10721 [T670I] (P10721 whole entry T670I): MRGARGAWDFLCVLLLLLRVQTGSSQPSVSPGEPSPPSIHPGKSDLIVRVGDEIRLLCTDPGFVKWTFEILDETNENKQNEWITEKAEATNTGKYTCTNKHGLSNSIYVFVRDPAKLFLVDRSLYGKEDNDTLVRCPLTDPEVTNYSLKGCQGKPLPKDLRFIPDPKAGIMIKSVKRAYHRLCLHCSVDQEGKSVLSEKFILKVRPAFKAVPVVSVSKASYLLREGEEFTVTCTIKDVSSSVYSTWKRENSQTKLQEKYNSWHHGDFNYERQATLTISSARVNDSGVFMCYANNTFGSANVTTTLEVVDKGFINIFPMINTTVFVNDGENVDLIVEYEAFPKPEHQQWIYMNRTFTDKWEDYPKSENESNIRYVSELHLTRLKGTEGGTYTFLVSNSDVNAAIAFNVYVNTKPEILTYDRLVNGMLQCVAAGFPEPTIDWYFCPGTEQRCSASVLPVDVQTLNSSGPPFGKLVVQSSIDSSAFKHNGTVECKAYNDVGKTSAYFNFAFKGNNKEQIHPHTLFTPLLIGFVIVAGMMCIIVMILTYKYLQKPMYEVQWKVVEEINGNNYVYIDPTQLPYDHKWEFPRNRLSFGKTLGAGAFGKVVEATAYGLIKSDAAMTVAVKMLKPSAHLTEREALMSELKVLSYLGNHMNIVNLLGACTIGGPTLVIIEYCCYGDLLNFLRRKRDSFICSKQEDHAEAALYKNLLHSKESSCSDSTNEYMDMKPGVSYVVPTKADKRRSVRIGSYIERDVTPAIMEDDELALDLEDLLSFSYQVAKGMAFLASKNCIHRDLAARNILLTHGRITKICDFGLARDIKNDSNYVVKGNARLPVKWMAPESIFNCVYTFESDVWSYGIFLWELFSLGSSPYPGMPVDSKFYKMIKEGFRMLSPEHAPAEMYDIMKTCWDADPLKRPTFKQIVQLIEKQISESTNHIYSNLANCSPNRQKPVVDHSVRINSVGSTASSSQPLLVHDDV
For assay [5] the test system is unchanged. Particulars: at 1 µM.
The subject of assay [6] is Mast/stem cell growth factor receptor Kit (Homo sapiens), P10721 [V560G]. The following applies: at 0.1 µM.
The test system is the same in assay [7]. Particulars: at 1 µM.
For assay [8], the target named is Tyrosine-protein kinase Lck (Homo sapiens) (UniProt P06239). Particulars: at 0.1 µM.
Chain of Tyrosine-protein kinase Lck (Homo sapiens) (P06239 2-509 limits assumed): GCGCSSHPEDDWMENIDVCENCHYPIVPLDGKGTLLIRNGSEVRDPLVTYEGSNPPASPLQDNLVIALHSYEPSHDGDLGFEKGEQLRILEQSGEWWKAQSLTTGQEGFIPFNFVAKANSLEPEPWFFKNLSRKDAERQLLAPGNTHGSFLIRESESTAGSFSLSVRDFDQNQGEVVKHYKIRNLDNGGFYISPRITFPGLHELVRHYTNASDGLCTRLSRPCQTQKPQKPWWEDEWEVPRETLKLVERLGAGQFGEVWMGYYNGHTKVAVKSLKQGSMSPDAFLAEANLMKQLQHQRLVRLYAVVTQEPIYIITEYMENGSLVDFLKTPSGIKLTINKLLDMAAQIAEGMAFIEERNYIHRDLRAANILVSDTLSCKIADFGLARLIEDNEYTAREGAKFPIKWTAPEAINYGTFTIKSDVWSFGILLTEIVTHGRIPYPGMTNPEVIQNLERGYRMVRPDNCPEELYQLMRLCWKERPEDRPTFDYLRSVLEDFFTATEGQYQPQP
Assay [9] shares this target. Particulars: at 1 µM.
The target of assay [10] is Leukocyte tyrosine kinase receptor (Homo sapiens) (UniProt P29376). The following applies: at 0.1 µM.
Chain of Leukocyte tyrosine kinase receptor (Homo sapiens) (P29376 whole entry): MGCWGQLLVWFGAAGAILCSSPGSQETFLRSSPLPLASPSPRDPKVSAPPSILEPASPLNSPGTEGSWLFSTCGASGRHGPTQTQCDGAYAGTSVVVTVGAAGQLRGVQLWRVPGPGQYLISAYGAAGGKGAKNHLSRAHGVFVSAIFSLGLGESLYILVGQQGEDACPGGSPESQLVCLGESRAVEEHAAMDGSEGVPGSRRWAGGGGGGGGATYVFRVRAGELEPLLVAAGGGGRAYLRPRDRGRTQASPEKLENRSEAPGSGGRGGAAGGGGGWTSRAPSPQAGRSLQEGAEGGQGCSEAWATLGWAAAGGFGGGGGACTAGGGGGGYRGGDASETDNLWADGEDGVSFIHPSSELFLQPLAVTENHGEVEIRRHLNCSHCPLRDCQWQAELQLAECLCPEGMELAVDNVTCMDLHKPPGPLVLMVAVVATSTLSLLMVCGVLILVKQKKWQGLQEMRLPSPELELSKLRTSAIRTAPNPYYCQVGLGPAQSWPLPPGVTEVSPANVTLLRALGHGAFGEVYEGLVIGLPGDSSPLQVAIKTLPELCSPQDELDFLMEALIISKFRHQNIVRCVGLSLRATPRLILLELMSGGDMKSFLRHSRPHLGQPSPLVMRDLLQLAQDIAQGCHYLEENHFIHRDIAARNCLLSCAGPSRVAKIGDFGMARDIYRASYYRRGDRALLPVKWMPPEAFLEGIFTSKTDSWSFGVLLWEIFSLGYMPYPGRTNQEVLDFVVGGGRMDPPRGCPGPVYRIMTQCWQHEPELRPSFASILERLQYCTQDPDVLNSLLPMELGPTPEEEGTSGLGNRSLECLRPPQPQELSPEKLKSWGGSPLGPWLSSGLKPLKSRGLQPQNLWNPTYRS
Assay [11] has the same target. Particulars: at 1 µM.
In assay [12] the target is Tyrosine-protein kinase Lyn (Homo sapiens) (UniProt P07948). Particulars: at 0.1 µM.
Chain of Tyrosine-protein kinase Lyn (Homo sapiens) (P07948 2-512 limits assumed): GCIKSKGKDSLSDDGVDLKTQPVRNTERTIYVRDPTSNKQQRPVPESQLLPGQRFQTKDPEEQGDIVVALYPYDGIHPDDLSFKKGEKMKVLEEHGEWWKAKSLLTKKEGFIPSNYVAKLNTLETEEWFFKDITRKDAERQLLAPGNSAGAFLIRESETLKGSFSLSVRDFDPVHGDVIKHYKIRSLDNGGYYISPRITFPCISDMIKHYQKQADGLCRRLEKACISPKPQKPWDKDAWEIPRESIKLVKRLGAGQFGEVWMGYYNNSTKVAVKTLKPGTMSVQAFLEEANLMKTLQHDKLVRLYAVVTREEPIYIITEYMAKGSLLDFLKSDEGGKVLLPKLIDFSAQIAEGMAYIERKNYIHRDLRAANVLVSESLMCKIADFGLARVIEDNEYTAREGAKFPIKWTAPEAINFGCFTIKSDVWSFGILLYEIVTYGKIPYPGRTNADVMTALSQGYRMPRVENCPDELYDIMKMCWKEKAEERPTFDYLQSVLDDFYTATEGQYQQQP
Assay [13] shares this target. Particulars: at 1 µM.
For assay [14] the target is unchanged. The following applies: at 0.1 µM. The source holds these as a separate data set.
Assay [15] has the same target. Particulars: at 1 µM. This is another data set of the same source.
For assay [16], the target named is T1, Tyrosine-protein kinase Mer (Homo sapiens) (UniProt Q12866).
T1 sequence (whole entry): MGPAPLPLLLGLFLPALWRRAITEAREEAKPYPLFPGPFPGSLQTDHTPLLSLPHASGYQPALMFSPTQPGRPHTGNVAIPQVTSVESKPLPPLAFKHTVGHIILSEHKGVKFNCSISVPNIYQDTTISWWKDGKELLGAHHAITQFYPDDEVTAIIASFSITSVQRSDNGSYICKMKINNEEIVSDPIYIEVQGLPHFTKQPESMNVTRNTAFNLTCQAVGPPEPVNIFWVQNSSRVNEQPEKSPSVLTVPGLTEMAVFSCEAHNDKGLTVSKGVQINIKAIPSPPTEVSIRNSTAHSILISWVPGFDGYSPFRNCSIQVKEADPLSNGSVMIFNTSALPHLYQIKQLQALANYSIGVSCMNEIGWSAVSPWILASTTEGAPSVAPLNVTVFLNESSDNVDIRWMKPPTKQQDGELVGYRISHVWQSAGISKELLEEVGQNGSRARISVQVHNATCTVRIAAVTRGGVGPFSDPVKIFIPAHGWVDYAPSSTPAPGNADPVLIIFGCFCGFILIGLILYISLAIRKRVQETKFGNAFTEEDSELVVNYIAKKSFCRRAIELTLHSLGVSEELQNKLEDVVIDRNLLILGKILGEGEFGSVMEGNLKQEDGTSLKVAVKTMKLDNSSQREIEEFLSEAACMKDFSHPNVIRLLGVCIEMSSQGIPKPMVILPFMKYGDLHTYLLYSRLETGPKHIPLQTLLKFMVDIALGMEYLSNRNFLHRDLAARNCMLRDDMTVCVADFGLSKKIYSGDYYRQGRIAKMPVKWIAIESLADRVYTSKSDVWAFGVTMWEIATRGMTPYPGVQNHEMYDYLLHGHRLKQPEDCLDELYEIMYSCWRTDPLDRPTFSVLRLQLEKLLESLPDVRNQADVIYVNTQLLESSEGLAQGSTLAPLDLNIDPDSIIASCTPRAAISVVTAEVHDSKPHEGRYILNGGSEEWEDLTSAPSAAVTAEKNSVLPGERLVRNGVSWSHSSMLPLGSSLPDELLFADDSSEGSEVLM
Particulars: at 0.1 µM.

In assay [17] the target is T1, Tyrosine-protein kinase Mer (Homo sapiens). The following applies: at 1 µM.
The target of assay [18] is Hepatocyte growth factor receptor (Homo sapiens) (UniProt P08581). The following applies: at 0.1 µM.
Chain of Hepatocyte growth factor receptor (Homo sapiens) (P08581 whole entry): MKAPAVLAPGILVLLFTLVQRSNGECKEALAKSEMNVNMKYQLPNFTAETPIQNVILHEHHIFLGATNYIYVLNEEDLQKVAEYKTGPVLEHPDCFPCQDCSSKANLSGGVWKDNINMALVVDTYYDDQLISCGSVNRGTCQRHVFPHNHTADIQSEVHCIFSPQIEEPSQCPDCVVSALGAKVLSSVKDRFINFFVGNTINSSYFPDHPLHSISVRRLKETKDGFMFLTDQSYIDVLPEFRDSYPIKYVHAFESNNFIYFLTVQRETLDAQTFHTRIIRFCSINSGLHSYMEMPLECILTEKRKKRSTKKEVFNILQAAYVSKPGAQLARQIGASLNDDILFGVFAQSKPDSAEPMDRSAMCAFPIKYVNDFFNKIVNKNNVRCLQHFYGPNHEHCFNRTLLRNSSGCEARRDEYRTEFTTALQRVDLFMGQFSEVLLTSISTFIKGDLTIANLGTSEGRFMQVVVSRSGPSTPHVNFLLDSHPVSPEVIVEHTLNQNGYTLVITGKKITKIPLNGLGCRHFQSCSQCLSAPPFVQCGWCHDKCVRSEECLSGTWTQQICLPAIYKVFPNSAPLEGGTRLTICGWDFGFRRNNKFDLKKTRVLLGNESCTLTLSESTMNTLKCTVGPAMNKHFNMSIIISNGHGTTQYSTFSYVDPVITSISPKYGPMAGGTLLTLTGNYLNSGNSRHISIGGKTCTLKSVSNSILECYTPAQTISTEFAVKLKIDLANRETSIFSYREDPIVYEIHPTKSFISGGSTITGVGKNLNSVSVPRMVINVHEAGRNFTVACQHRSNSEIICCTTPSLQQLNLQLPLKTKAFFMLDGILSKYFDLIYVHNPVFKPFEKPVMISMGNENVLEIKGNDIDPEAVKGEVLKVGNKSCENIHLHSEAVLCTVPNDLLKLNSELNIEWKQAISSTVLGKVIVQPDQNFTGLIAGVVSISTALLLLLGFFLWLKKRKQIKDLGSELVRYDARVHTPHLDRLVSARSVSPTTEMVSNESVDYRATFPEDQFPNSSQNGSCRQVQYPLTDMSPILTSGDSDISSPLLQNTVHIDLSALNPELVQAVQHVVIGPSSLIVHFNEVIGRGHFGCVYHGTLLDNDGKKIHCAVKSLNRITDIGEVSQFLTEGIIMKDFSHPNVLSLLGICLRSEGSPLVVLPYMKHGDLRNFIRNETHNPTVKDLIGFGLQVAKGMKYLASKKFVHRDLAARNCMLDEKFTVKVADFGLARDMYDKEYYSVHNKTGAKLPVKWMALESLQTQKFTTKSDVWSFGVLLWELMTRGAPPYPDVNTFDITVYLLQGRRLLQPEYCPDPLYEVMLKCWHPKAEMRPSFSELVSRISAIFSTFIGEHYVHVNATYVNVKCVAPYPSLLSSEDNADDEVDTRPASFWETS
Assay [19] has the same target. Particulars: at 1 µM.
Assay [20] has as its target T2, Muscle, skeletal receptor tyrosine-protein kinase (Homo sapiens) (UniProt O15146).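 Note: values are mean inhibition of MuSK from the GSK PKIS kinase screening panel.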
T2 sequence (whole entry): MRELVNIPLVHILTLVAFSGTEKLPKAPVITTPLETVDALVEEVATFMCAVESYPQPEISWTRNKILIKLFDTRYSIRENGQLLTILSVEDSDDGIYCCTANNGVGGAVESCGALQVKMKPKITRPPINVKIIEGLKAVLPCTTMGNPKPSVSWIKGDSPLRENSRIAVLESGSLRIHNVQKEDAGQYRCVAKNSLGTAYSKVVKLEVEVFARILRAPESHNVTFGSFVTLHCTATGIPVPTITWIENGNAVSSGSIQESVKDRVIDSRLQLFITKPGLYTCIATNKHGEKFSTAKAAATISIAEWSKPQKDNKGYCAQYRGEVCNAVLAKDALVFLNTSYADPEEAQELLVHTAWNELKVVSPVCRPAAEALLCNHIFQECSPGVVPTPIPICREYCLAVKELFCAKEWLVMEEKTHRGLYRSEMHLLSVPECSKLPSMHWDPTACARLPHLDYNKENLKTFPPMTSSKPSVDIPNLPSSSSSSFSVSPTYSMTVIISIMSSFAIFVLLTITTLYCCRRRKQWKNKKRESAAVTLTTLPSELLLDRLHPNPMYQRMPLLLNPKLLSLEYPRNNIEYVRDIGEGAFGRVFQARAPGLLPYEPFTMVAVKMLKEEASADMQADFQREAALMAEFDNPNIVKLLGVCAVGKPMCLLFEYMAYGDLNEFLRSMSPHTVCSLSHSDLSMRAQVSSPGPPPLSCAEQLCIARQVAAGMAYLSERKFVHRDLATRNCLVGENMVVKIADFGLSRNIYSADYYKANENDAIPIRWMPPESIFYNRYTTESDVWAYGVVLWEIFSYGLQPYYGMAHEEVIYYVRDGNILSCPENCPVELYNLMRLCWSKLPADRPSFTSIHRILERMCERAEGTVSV
Particulars: at 0.1 µM.

Chain of Mast/stem cell growth factor receptor Kit (Homo sapiens), P10721 [D816V] (P10721 whole entry D816V): as the sequence (P10721 whole entry T670I) above, with I670T, D816V counted along it
Chain of Mast/stem cell growth factor receptor Kit (Homo sapiens) (P10721 whole entry): as the sequence (P10721 whole entry T670I) above, with I670T counted along it
Chain of Mast/stem cell growth factor receptor Kit (Homo sapiens), P10721 [V560G] (P10721 whole entry V560G): as the sequence (P10721 whole entry T670I) above, with V560G, I670T counted along it

As usually defined, the inhibition is the relative decrease from the control value, in per cent. As for `COc1c(C(N)=O)cc(-c2ccc(Cl)cc2)cc1-c1ccc(S(N)(=O)=O)cc1`, the inhibition came to 11.2% in [1]; 3.27% in assay [2]; 3.88% in assay [3]; 1.48% in [4]; 2.82% in [5]; 1.14% in [6]. Besides, the inhibition was -3.65% in [7]; 3.23% in [8]; 2.89% in [9]; 5.37% in assay [10]; 6.74% in [11]; 5.65% in assay [12]. For the same molecule, the inhibition in assay [13] is 6.7%; in assay [14], 3.05%; in assay [15] it was 3.95%; in [16], 2.2%; in [17], 6.71%; in assay [18], 10.9%. The inhibition in assay [19] stood at 5.98%; in assay [20], 2.39%.
Take `O=C1Nc2ccccc2/C1=C1\CCc2cc(O)ccc21`: the inhibition was 93.7% in assay [1]; 4.08% in assay [2]; 1.34% in assay [3]; 39.3% in [4]; 88.1% in [5]; 6.44% in assay [6]. For the same molecule, the inhibition in assay [7] turned out to be 41.6%; in assay [8] it was 3.68%; in assay [9], 8.53%; in [10], 7.84%; in [11], 36.7%; in assay [12], 6.08%. Besides, the inhibition in [13] was 12%; in [14], 2.38%; in assay [15], 9.08%; in assay [16], 2.69%; in assay [17], 8.7%; in assay [18], 6.45%. For the same molecule, the inhibition in [19] came to 10.1%; in assay [20], 5.49%.
On to `O=C(O[C@H]1CN[C@H](C#Cc2cc3ncnc(Nc4ccc5c(ccn5Cc5cc(F)ccc5F)c4)c3s2)C1)N1CCOCC1`, for which the inhibition was 2.34% in [1]; 3.87% in assay [2]; 3.82% in assay [3]; 3.88% in assay [4]; 2.88% in [5]; -0.88% in [6]. Also, the inhibition in [7] is -2.32%; in [8] it was 2.27%; in assay [9] it was 4.87%; in assay [10], 5.27%; in [11], 4.15%; in assay [12] it was 4.33%. The inhibition in assay [13] amounted to 6.23%; in assay [14] it was 2.03%; in [15], 1.87%; in assay [16], 1.34%; in assay [17], 3.33%; in assay [18], 7.21%. The inhibition in [19] was 10.8%; in assay [20], 2.87%.
For the molecule `c1cnn2ncc(-c3ccnc(NCCCN4CCOCC4)n3)c2c1`, the inhibition in assay [1] was 5.88%; in assay [2], 6.89%; in assay [3] it was 4.06%; in [4], 9.96%; in [5] it was 3.97%; in assay [6] it was -0.98%. In addition, the inhibition is -1.13% in assay [7]; 1.55% in assay [8]; 1.64% in [9]; 2.87% in assay [10]; 2.33% in assay [11]; 5.49% in assay [12]. Moreover, the inhibition in assay [13] is 3.64%; in [14] it was 2.77%; in assay [15], 0.53%; in [16], 3.19%; in assay [17] it was -0.16%; in [18], -0.1%. Besides, the figures for the inhibition in assay [19] and in assay [20] were 0.15% and 2.04%, respectively.
Take `COc1cc(N2CCN(C(C)C)CC2)ccc1Nc1nc(Nc2cccc(F)c2C(=O)O)c2cc[nH]c2n1`: the inhibition in assay [1] is 8.76%; in assay [2] it was 3.82%; in assay [3], 3.22%; in [4], 2.33%; in [5], 3.08%; in [6], -0.92%. For the same molecule, the inhibition in assay [7] was found to be 0.71%; in assay [8] it was 1.92%; in assay [9], 2.86%; in assay [10] it was 66.4%; in [11], 91.8%; in assay [12] it was 4.91%. Also, the inhibition in assay [13] is 8.65%; in assay [14], 3.03%; in [15] it was 6.2%; in assay [16], 1.01%; in [17] it was 4.62%; in [18], 9.65%. Also, the figures for the inhibition in [19] and in [20] were 1.52% and 4.22%, respectively.
`CC(C)c1ccc(-c2cc(-c3c[nH]nc3-c3ccccn3)ccn2)cc1`: the inhibition is 2.85% in assay [1]; 0.06% in assay [2]; 3.83% in assay [3]; 1.04% in assay [4]; 1.23% in [5]; -0.59% in [6]. In addition, the inhibition is 3.5% in [7]; 1.31% in [8]; -0.13% in assay [9]; 1.24% in assay [10]; 2.43% in assay [11]; 1.49% in [12]. The inhibition in assay [13] is 1.48%; in assay [14], 0.81%; in [15], 1.31%; in assay [16] it was -0.12%; in [17] it was 3.22%; in assay [18], -1.81%. Besides, the inhibition in assay [19] amounted to 3.3%; in assay [20], 5.54%.
